Screening results (PubChem)
Autofluor 339: intrinsic fluorescence of library compounds, ex339/em460 – biochemical, MLSMR library, data from DPM-DC assay, artefact control, profiling panel | 5.5% of 65,000 active | compound autofluorescence, ex339/em460 nm, NADH buffer; hits give high values; 1 = no-compound wells, NADH background | fluorescence fold increase at 10 µM;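 active = at 10 µM, mean starting fluorescence two-fold or more over control wells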;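 also: signal is the first read of a kinetic run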
NADH coupling: inhibitors of PK/LDH coupling enzymes, profiling panel, artefact control, biochemical, MLSMR library; coupled PK/LDH NADH assays, four targets; IC50, µM (doses to about 10 µM); 0.02% of 65,000 active; AID 774, 2007;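 active = single-dose screening hits from any of four coupled enzyme assays that gave an IC50 when retested across doses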;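 also: the DPM-DC format reads NADH fluorescence rather than 340 nm absorbance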
Spn PMK inh: S. pneumoniae PMK inhibitors, primary screen, biochemical, mevalonate pathway, pilot trial included | phosphomevalonate kinase (Streptococcus pneumoniae D39) | purified PMK, PK/LDH-coupled NADH absorbance 340 nm | inhibition, % at 10 µM | 0.49% of 65,000 active | AID 539, 2006;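 active = top-ranked compounds by inhibition in the single 10 µM screen, taking a fixed number of the strongest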
MK inhibit: S. pneumoniae MK inhibitors, primary screen, biochemical, PK/LDH-coupled NADH absorbance; mevalonate kinase [Streptococcus pneumoniae D39]; purified MK, PK/LDH-coupled NADH absorbance 340 nm; inhibition, % at 10 µM; 0.48% of 65,000 active; AID 555, 2006;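 active = ranked among the strongest by inhibition in the single 10 µM screen, a fixed top-ranked set picked for dose follow-up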
Abs 340nm: compound light absorbance at 340 nm, profiling panel, artefact control, biochemical, MLSMR library, data from PS, PMK, MK assays | fold change at 10 µM | 65,000 tested, under 10 active | compound absorbance at 340 nm, fold over control | AID 708, 2007;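 active = at 10 µM dose, initial 340 nm absorbance at least 2 fold that of control wells; inactive = change under 2 fold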;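 also: initial absorbance extrapolated from kinetic A340 decline of NADH oxidation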
Spn DPM-DC inh: S. pneumoniae DPM-DC inhibitors, primary screen, biochemical, PK/LDH-coupled NADH fluorescence. purified DPM-DC. calls only at 10 µM. 0.49% of 65,000 active;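 active = the 320 compounds with the highest percent inhibition in the single-dose primary screen, excluding strongly autofluorescent ones, cut at about 32% in these data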;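 also: kinetic rate of NADH fluorescence loss reporting ADP formed by the decarboxylase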
A number is an active result; 0 = inactive; - = not tested or not shown; + = active, no number. Only some compounds are listed: those with a hit (about 6.5% of all), similar ones and a draw of the others.

SMILES	Autofluor 339	NADH coupling	Spn PMK inh	MK inhibit	Abs 340nm	Spn DPM-DC inh
CC1=C(C(=O)OCC2CCCO2)C(c2ccccc2OC(C)C)C2=C(CC(c3ccco3)CC2=O)N1 (stereo not given)	3.3	0	0	0	0	-
COc1ccc(-c2cc3nc(C)c(CCC(=O)NCc4ccco4)c(C)n3n2)c(OC)c1	2.17	0	0	0	0	0
Cc1ccc(S(=O)(=O)N2CCC(C(=O)N3CCC[C@H]3C(=O)NCc3ccco3)CC2)cc1	0	0	0	0	0	0
COc1ccccc1NC(=O)c1ccc(Br)o1	0	0	0	0	0	0
N#Cc1nc(-c2ccco2)oc1NCCCN1CCOCC1	3.6	0	0	0	0	-
Cc1ccc2oc(-c3ccc(NC(=O)c4cccnc4)cc3)nc2c1	2.1	0	0	0	0	0
COC(=O)c1ccccc1NC(=O)CN1CCC(NC(=O)c2ccccc2C)CC1	0	0	0	0	0	0
Cc1nc2c(c(=O)n1Cc1ccccc1Cl)c1nc3ccccc3nc1n2Cc1ccco1	2.3	0	0	0	0	0
O=C1OC(Nc2ccc(F)cc2F)c2ccccc21 (stereo not given)	0	0	0	0	0	0
COc1ccc(-n2c(N)c(C(=O)NCc3ccco3)c3nc4ccccc4nc32)c(OC)c1	2.9	0	0	0	0	-
O=C(c1ccccc1)c1coc2ccc(O)c(CN3CCOCC3)c12	0	0	0	0	0	0
COc1ccccc1CC(NC(C)=O)C(=O)N1CCN(C(=O)Nc2ccccc2Cl)CC1 (stereo not given)	0	0	0	0	0	0
CCCc1cc(=O)[nH]c(Nc2ccc(OC)c(Cl)c2)n1	0	0	0	0	0	0
CCC(=O)c1cc2c(cc1NC(=O)C(C)C)OCCO2	2.1	0	0	0	0	0
COc1ccc(OC)c(S(=O)(=O)NCCC2=CCCCC2)c1	0	0	0	0	0	0
CCCCCC(=O)Nc1ccc2oc(-c3cncc(Br)c3)nc2c1	2.5	0	0	0	0	0
Cc1[nH]nc2c1C1(CCC3(CC1)OCCO3)C(C#N)=C(N)O2	0	0	0	0	0	0
CCOCCCn1c(=N)c(C(=O)NCc2ccc3c(c2)OCO3)cc2c(=O)n3ccccc3nc21	0	0	0	0	0	0
CC(C)(C)NS(=O)(=O)c1cccc(S(=O)(=O)c2cccc(S(=O)(=O)NC(C)(C)C)c2)c1	0	0	0	0	0	0
COC(=O)c1sc2nc(-c3ccco3)ccc2c1N	2.9	0	0	0	0	+
Cc1nn(-c2ccccc2)c2sc(C(=O)O)cc12	0	0	0	0	0	0
O=c1c2ccccc2nc(COc2ccccc2)n1/N=C/c1ccco1	0	0	0	0	0	0
COc1cc2c(cc1OC)-c1cc(OCc3cccnc3)nc(=O)n1CC2	2.9	0	0	0	0	-
CCOc1ccc2nc(C)cc(C(=O)O)c2c1	3.8	0	0	0	0	-
O=C(NCc1ccco1)C1(S(=O)(=O)c2ccc(Cl)cc2)CC1	0	0	0	0	0	0
SMILES	Autofluor 339	NADH coupling	Spn PMK inh	MK inhibit	Abs 340nm	Spn DPM-DC inh
CSc1ccccc1NC(=O)c1cc(-c2cccs2)on1	2.3	0	0	0	0	0
COCCn1c(=NC(=O)c2ccc3c(c2)OCO3)c(C#N)cc2c(=O)n3cccc(C)c3nc21	0	0	0	0	0	0
CCC(=O)Nc1c(C#N)c2nc3ccccc3nc2n1-c1ccccc1C	3.1	0	0	0	0	-
Cc1cc(-n2c(=O)c(C#N)cc3c(=O)n4cccc(C)c4nc32)no1	4	0	0	0	0	-
Cc1cc(C)n2c(Br)c(CSc3nc4ccccc4o3)nc2n1	2.6	0	0	0	0	0
Clc1ccc(C(c2nnnn2C2CCCC2)N2CCN(Cc3ccncc3)CC2)cc1 (stereo not given)	0	0	25	0	0	0
COc1cc(OC)c(-c2nn3c(-c4ccncc4)nnc3s2)cc1OC	0	0	0	0	0	0
CCOc1ccc(CC(=O)C2C(=O)CCCC2=O)cc1OCC	0	0	0	0	0	0
O=S(=O)(NCCc1ccncc1)c1cc(Br)ccc1F	0	0	0	0	0	0
CCOC(=O)c1[nH]c2ccccc2c1NC(=O)CN1CCCCC1	0	0	0	0	0	0
CC1(C)Cc2c(C#N)c(N3CCOCC3)nc(-c3ccccc3)c2CO1	2.2	0	0	0	0	-
C=CCN(CC=C)c1nc2ccccc2nc1C(C#N)C(=O)OCCOC (stereo not given)	2.2	0	0	0	0	0
CC1(C)Cc2c(C#N)c(SCc3ccccc3)nc(N3CCOCC3)c2CO1	0	0	0	0	0	0
O=S1(=O)NC2CCCCCN2c2ccc(F)cc21 (stereo not given)	3.6	0	0	0	0	0
CNC(=O)c1cc2c(=O)n3cc(C)ccc3nc2n(C(C)C)c1=N	5.02	0	0	0	0	-
COc1nc(-c2ccccc2)ccc1-c1noc(-c2ccccc2)n1	0	0	0	0	0	0
OCCN1CCOCCN(CCO)CCOCC1	0	0	0	0	0	0
COc1ccc(-c2ccc(-c3noc(-c4ccccc4)n3)c(OC)n2)cc1	3	0	0	0	0	-
COc1ccc(OCC(=O)N2CCN(C(=O)COc3ccc(Br)cc3)CC2)cc1	0	0	0	0	0	0
CCCC(=O)Nc1ccc(-c2nc3cc(C)c(C)cc3o2)cc1	3.8	0	0	0	0	-
O=C(Cn1cccc1)N1CCN(C(c2ccccc2)c2ccccc2)CC1	0	0	0	0	0	0
CCn1c(SCCC#N)nnc1-c1ccncc1	0	0	0	0	0	0
CCCCOc1ncnc2c1[nH]c1ccc(F)cc12	2.7	0	0	0	0	0
CCOC(=O)C1CSC(CC(=O)Nc2ccc(Cl)cc2)C(=O)N1 (stereo not given)	0	0	0	0	0	0
CCc1cc(=O)oc2cc(C)c(CN3CCCCC3)c(O)c12	0	0	0	0	0	0
Cc1ccc(OCC(=O)N2CCC(N3CCCCCC3)CC2)cc1	0	0	0	41	0	0
CCOc1ccc2[nH]c(=O)c(C(c3nnnn3C3CCCCC3)N3CCN(C)CC3)cc2c1 (stereo not given)	4.44	0	0	0	0	-
N#CCCn1c(-c2nonc2NC(=O)c2ccccc2Cl)nc2ccccc21	0	0	0	0	0	0
O=C(CCCc1nc(-c2ccccc2)no1)N1CCOCC1	0	0	0	0	0	0
